Results filed as inconclusive are left out. A number with no mark means an inactive call. Unless noted, calls come from the whole dose curve; as a rule, active = well fitted curve in either direction with a large enough effect (not every such curve was filed as active); inconclusive = small, poorly fitted or top-dose-only effect, or another doubt; inactive = flat fitted curve, though single readings scatter.
Assay: Cell Viability - HepG2 (AID 433; calls by dose curve;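 note: potency is the fitted concentration of half-maximal effect; potency for ATP loss meaning cytotoxicity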)
Conditions: qHTS
Outline: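 HepG2 hepatocellular carcinoma cells (1500/well) were treated with compounds for 40 h at 37 °C in complete medium; intracellular ATP was read by CellTiter-Glo luminescence. Data were normalized to DMSO and 100 uM tamoxifen, and AC50 came from Hill fits.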

| Compound | Potency [µM] |
| --- | --- |
| Cc1occc(=O)c1O | > 92 |
| CC1=CC(=O)CC(C)(C)C1(O)/C=C/C(C)=C\C(=O)O (centres undefined) | > 92 |
| COS(C)(=O)=O | > 92 |

Assay: Cell Viability - MRC5 (AID 434; calls by dose curve;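 note: potency is the fitted concentration of half-maximal effect; potency reflects cytotoxicity seen as loss of intracellular ATP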)
Conditions: MRC5 lung fibroblast viability, qHTS
Outline: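 MRC5 normal human lung fibroblasts (1500/well) were treated with compounds for 40 hr at 37 °C in complete medium, and viable cells were measured as intracellular ATP by CellTiter-Glo luminescence. AC50 came from Hill fits, normalized to DMSO and 100 uM tamoxifen.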

| Compound | Potency [µM] |
| --- | --- |
| Cc1occc(=O)c1O | > 92 |
| CC1=CC(=O)CC(C)(C)C1(O)/C=C/C(C)=C\C(=O)O (centres undefined) | > 92 |
| COS(C)(=O)=O | > 92 |

Assay: Cell Viability - SK-N-SH (AID 435; calls by dose curve;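 note: potency is the fitted concentration of half-maximal effect; compound exposure lasted 40 h at 37 °C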)
Conditions: SK-N-SH neuroblastoma cell viability qHTS
Outline: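 SK-N-SH human neuroblastoma cells (1500/well) were exposed to compounds in complete medium for 40 h at 37 °C, and intracellular ATP was then measured by CellTiter-Glo luminescence. AC50 was taken from Hill fits, normalized to DMSO and 100 uM tamoxifen.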

| Compound | Potency [µM] |
| --- | --- |
| Cc1occc(=O)c1O | > 92 |
| CC1=CC(=O)CC(C)(C)C1(O)/C=C/C(C)=C\C(=O)O (centres undefined) | > 92 |
| COS(C)(=O)=O | > 92 |

Assay: NFAT Signaling Pathway (AID 444);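 note: carbachol stimulus at about its EC50 of 1 µM final; % is set by controls: 0 for no effect and ±100 for the full control effect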
Conditions: Jurkat NFAT-bla M1, carbachol, beta-lactamase ratio, 5 h; at 7.69 µM (top of the series) unless noted
Outline: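 Jurkat cells carrying an NFAT-driven β-lactamase reporter and co-transfected muscarinic M1 receptor were treated with compound plus carbachol (1 uM final, an EC50 level) for 5 h at 37 °C. CCF4 loading followed for 1 h at RT; 460/530 nm ratio gave %activity.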

| Compound | activity change, negative = inhibition [%] |
| --- | --- |
| CN1CCCC[C@@H]1CCN1c2ccccc2Sc2ccc(S(C)=O)cc21 (some centres undefined) | 1.36 |
| CN(Cc1ccco1)c1ccnc(-c2cccc(NS(C)(=O)=O)c2)n1 | -2.37 |
| Cc1cccc(CNc2ncncc2-c2ccccc2C(F)(F)F)c1 | -6.75 |
| COc1ccccc1-c1ccc2ncnc(N(C)C)c2c1 | -2.93 |
| COc1cccc(Nc2ncc3nc(C)c(=O)n(CCC#N)c3n2)c1 | 4.34 |
| Cn1cccc1C(=O)N1CCC2(CC1)CN(Cc1cc(C(F)(F)F)cc(C(F)(F)F)c1)C2 | 15.4 |
| COc1ccc2[nH]cc(CCNc3ncnc4ccc(-c5ccc(C(=O)N(C)C)cc5)cc34)c2c1 | 5.5 |
| CN(C)Cc1ccccc1-c1ccc2ncnc(NCc3ccccc3)c2c1 | -27 |
| Cc1cccc(CNc2cc(-c3ccc(C(=O)N(C)C)cc3)ncn2)c1 | 13.4 |
| COc1ccc2[nH]cc(CCNc3cc(-c4ccoc4)ncn3)c2c1 | 2.58 |
| Cc1cccc(CNc2ccnc(-c3ccc(C(=O)N(C)C)cc3)n2)c1 | 6.95 |
| CN(C)Cc1ccccc1-c1nc(N(C)Cc2ccco2)c2ccccc2n1 | -18.4 |
| Cc1cccc(CNc2nc(-c3ccoc3)nc3ccccc23)c1 | -3.51 |
| CNc1nc(-c2ccccc2OC)nc2ccccc12 | -10.4 |
| COc1ccccc1-c1cncnc1NCc1cccc(C)c1 | -21.2 |
| CC(=O)N1CCC2(CC1)CCN(c1ccncc1)CC2 | -17.4 |
| Cc1nc2cnc(N(C)C)nc2n(Cc2cccs2)c1=O | -7.11 |
| c1ccc2c(Nc3ccncc3)nc(-c3ccoc3)nc2c1 | -19.5 |

| Compound | activity change, negative = inhibition [%] |
| --- | --- |
| COCC(=O)N1CCC2(CCN(Cc3ccncc3)CC2)CC1 | -6.67 |
| CS(=O)(=O)Nc1cccc(-c2nc(N3CCOCC3)c3ccccc3n2)c1 | 27.4 |
| Cc1cccc(CNc2nc(-c3cccc(NS(C)(=O)=O)c3)nc3ccccc23)c1 | -6.18 |
| CNc1ncnc2ccc(-c3ccccc3OC)cc12 | 15.1 |
| N#CCCn1c(=O)cnc2cnc(N3CCNCC3)nc21 | 3.67 |
| CC(C)NC(=O)N1CCC2(CC1)CCN(C(=O)c1cnccn1)CC2 | 7.26 |
| COc1ccc2[nH]cc(CCNc3ncnc4ccc(-c5ccccc5CN(C)C)cc34)c2c1 | -18.9 |
| COCCNc1nc(-c2cccc(OC)c2)nc2ccccc12 | 0.846 |
| CN(C)c1ccc(-c2cc(NCc3cccnc3)ncn2)cc1 | 5.75 |
| COc1ccc2[nH]cc(CCNc3ncncc3-c3ccccc3CN(C)C)c2c1 | -7.95 |
| Cc1ccccc1-c1nc(-n2ccnc2)c2ccccc2n1 | -10.1 |
| COc1ccccc1CNc1ccnc(-c2ccccc2C(F)(F)F)n1 | -19.1 |
| COc1ccccc1-c1nc(NCc2cnc(C)cn2)c2ccccc2n1 | 2.11 |
| COc1ncc2nc(-c3ccc(Cl)cc3)c(=O)n(-c3ccccc3)c2n1 | -0.099 |
| COCCNc1ncnc2ccc(-c3ccccc3CN(C)C)cc12 | -6.98 |
| COc1ccc(C(=O)N2CCC3(CCN(C(=O)Nc4cccc(F)c4)CC3)CC2)cc1 | 7.36 |
| Cc1cccc(CNc2ccnc(-c3ccccc3CN(C)C)n2)c1 | -18.8 |
